# Experimental data from PubChem BioAssay AID2825 (Sanford-Burnham Center for Chemical Genomics, 2010).
# The whole screen tested about 330,000 compounds, of which about 1,300 (0.39%) were called active.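 How the source made its calls: active means inhibition of 50% or more; inactive means inhibition below 50%.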 The full list was thinned out, with actives kept by preference.
# Assay: NALP3 inflammasome inhibitors in reconstituted yeast, primary screen, luminescence, uHTS (AID 2825);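 further: plate controls were induced DMSO wells for no effect and uninduced yeast grown without galactose for full effect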
# Conditions: Yeast reconstituted NLRP3/ASC/caspase-1, beta-gal luminescence, 24 h; at 10 µM; active compounds read high
row,Structure (SMILES),inhibition
1,CCCC(=O)N=c1sc2cccc(F)c2n1C,35.5% (inactive)
2,COc1ccc(C2Nc3ccccc3C(=O)N2c2ccc(Cl)cc2)cc1Cn1cc([N+](=O)[O-])cn1 (stereo not given),1.4% (inactive)
3,COc1ccccc1C1C(C#N)=C(N)Oc2c1c(-c1ccccc1)nn2-c1ccccc1 (stereo not given),9.88% (inactive)
4,C=CCn1c(CNS(=O)(=O)c2ccc(Br)cc2)nnc1SC,14.4% (inactive)
5,CCN(CC(=O)Nc1ccc(NC(C)=O)cc1)C(=O)CSC(=S)N1CCCC1,4.68% (inactive)
6,O=C1CC(c2ccccc2)CC(O)=C1C=NCCN1CCOCC1 (stereo not given),29.8% (inactive)
7,Cc1cc(C)nc(N/N=C/c2c(CO)cnc(C)c2O)n1,15.2% (inactive)
8,Oc1c(Cl)cc(Cl)c(Cl)c1Cc1c(O)c(Cl)cc(Cl)c1Cl,95.9% (active)
9,CCc1noc(C)c1C(=O)Nc1nc(-c2ccccc2)cs1,45.9% (inactive)
10,CCN(CC)c1ccc(/C=N/Nc2nc(C)cc(C)n2)c(O)c1,58.1% (active)
11,Cc1noc(C)c1CSCC(=O)Nc1nc2ccc(Oc3ccccc3)cc2s1,9.07% (inactive)
12,Cc1snc(SCc2c(F)cccc2Cl)c1C#N,18.9% (inactive)
13,Cc1ccc(NC(=O)O/N=C/c2cccc([N+](=O)[O-])c2)cc1,18.6% (inactive)
14,COc1cccc(/C=N/Nc2cc(C)nc(-c3ccccc3O)n2)c1O,54.1% (active)
15,COc1cc(C(=O)OCc2cc(=O)n3ccsc3n2)ccc1OC(C)C,16.3% (inactive)
16,CN(C)S(=O)(=O)Oc1ccccc1C(=O)Nc1ccccc1Cl,-4.11% (inactive)
17,CCn1nc(C)c(NC(=O)/C=C/c2ccc(OC)c(COc3ccc(Br)cc3)c2)c1C,7.05% (inactive)
18,COc1cccc(C(=O)NC(=O)Nc2nc(C)cc(C(F)(F)F)n2)c1,6.49% (inactive)
19,O=C(COc1coc(CN2CCN(c3ccccc3)CC2)cc1=O)Nc1ccccc1F,11.8% (inactive)
20,Cc1c(C(=O)OCC(=O)N2CCCC2=O)oc2ccccc12,28.6% (inactive)
21,Cc1ccc(CNC(=O)Cn2cnc(S(=O)(=O)N3CCCCC3)c2)o1,4.74% (inactive)
22,COc1cc(OC)cc(-c2cc3nc(C4CCN(C(=O)OC(C)(C)C)CC4)cc(=O)n3[nH]2)c1,18.1% (inactive)
23,Cc1sc2ncnc(Sc3nc4ccccc4s3)c2c1C,6.48% (inactive)
24,CCc1ccc(NC(=O)NC(C)c2ccc3c(c2)OCO3)cc1 (stereo not given),24.3% (inactive)
25,COc1ccc(NC(=O)COC(=O)c2ccncc2)c(OC)c1,18.3% (inactive)

row,Structure (SMILES),inhibition
1,CCOc1ccc(N(C(=O)c2snc(C(N)=O)c2N)C(C(=O)NCC2CCCO2)c2c[nH]c3ccccc23)cc1 (stereo not given),10.6% (inactive)
2,C/C(=N/OC(=O)c1ccc(Br)cc1)c1ccc(C)cc1,25.5% (inactive)
3,CCCn1c(=O)c(C(=O)Nc2cc(C)ccn2)c(O)c2ccccc21,18.1% (inactive)
4,COc1ccc(NS(=O)(=O)c2cc3c(cc2C)N(C(C)=O)CCO3)cc1,25.6% (inactive)
5,COC(=O)c1ccc(S(=O)(=O)N(CCO)Cc2ccccc2)n1C,4.79% (inactive)
6,N#CC1(NC(=O)COC(=O)Cc2n[nH]c(=O)c3ccccc23)CCCCC1,17.9% (inactive)
7,O=C(NCc1ccc2c(c1)OCO2)c1sccc1Br,40.9% (inactive)
8,COc1ccc(NC(=O)CN(C)C(=O)Cc2coc3cc(C)c(C)cc23)cc1,17.5% (inactive)
9,C=CCC1(CC=C)CCCN1C(=O)CC1C(=O)NCCN1Cc1ccccc1OC (stereo not given),4.65% (inactive)
10,COc1cc(OC)c(C(=S)N2CCCC2)cc1OC,16% (inactive)
11,C[C@@H]1C[C@@H]2O[C@H]2/C=C\C=C\C(=O)Cc2c(Cl)c(O)cc(O)c2C(=O)O1,53.1% (active)
12,Cc1cc(C(=O)COc2ccccc2Cl)c(C)n1C1CC1,21.7% (inactive)
13,COc1ccccc1C(=O)COC(=O)CSCC(=O)Nc1cc(C)on1,15.5% (inactive)
14,Cc1ccccc1N1CCN(C2CCCN(C(=O)c3ocnc3C)C2)CC1 (stereo not given),25.2% (inactive)
15,CS(=O)(=O)N(Cc1nc2sc3c(c2c(=O)[nH]1)CCCC3)C1CCCCC1,19.1% (inactive)
16,CC1CC2=C(CC1/C=N/NC(N)=S)C(C)(C)CCC2 (stereo not given),68.6% (active)
17,O=c1[nH]oc(O)c1-c1ncc(C(F)(F)F)cc1Cl,6.26% (inactive)
18,O=C1C=CN2CCCC2CC1 (stereo not given),-5.59% (inactive)
19,O=C(NCC1CCCO1)c1ccc(S(=O)(=O)Nc2ccc(F)cc2)cc1 (stereo not given),16.8% (inactive)
20,O=C(Cc1ccc(S(=O)(=O)N2CCCC2)s1)NC1CCCCCC1,7.38% (inactive)
21,CN=C1C=C/C(=N/N=c2\ccn(O)cc2C)C=C1C,57.6% (active)
22,N#Cc1nc(COc2ccc(Cl)cc2)oc1N1CCCC1,55.6% (active)
23,CCOc1cc(/C=N/NC(=O)OC)ccc1OCCSc1ccc(Cl)cc1,33.5% (inactive)
24,O=C(N/N=C/c1cccc([N+](=O)[O-])c1)C1CC(=O)N(c2ccc(Br)cc2)C1 (stereo not given),4.22% (inactive)
25,CCOC(=O)C1CCN(C(=O)CC2C(=O)N(Cc3ccccc3)C(C)c3nc4ccccc4n32)CC1 (stereo not given),-3.2% (inactive)

row,Structure (SMILES),inhibition
1,O=C1Nc2ccccc2/C1=C/c1ccnc2ccccc12,17.6% (inactive)
2,COCCN1CCn2c(nc3cc(NS(C)(=O)=O)ccc32)C1,10.9% (inactive)
3,COc1cc(NC(=O)C2=CC(c3ccco3)=NS(=O)(=O)N2C)cc(OC)c1OC,2.53% (inactive)
4,O=C(CN1C(=O)C2C3C=CC(C3)C2C1=O)Nc1nc(-c2ccccn2)cs1 (stereo not given),2.29% (inactive)
5,NC(=O)N1CCCC1C(=O)Nc1ccc(Cl)c(Cl)c1 (stereo not given),-1.49% (inactive)
6,N#C/C=C(/c1ccc(F)cc1)N1CCOCC1,6.72% (inactive)
7,CCC(C)Sc1nc2c(cnn2-c2ccc(F)cc2)c(=O)[nH]1 (stereo not given),-8.33% (inactive)
8,N#Cc1nc(Cc2ccccc2)oc1NCCc1ccccc1,53.8% (active)
9,Cc1cc(C(=O)COc2ccc(Br)cc2F)c(C)n1C1CC1,58.4% (active)
10,Cc1cc(NC(=O)CN2C(=O)NC(C)(CCc3ccccc3)C2=O)no1 (stereo not given),-3.27% (inactive)
11,CSc1ccc(CN(C)CC(=O)NCc2ccc(F)cc2)cc1,30.5% (inactive)
12,Cc1ccc2cccc(S(=O)(=O)N3CCN(c4ccccc4F)CC3)c2n1,50.5% (active)
13,COCCCNC(=O)/C=C/c1ccc(OCc2c(F)cccc2Cl)cc1,50.9% (active)
14,O=C(COc1cccc(F)c1)Oc1ccc(C(=O)c2ccccc2)cc1,-40.2% (inactive)
15,CC1(C)Cc2c(sc3nc(SCC(=O)NCc4ccccc4)n(-c4ccccc4)c(=O)c23)CS1,-8.33% (inactive)
16,CCn1nc(C(=O)NNS(=O)(=O)c2cc(/C=C/C(=O)O)cc(OC)c2OC)c2ccccc2c1=O,-0.224% (inactive)
17,CC(NC(=O)c1ccco1)C(=O)Nc1nc(-c2ccccn2)cs1 (stereo not given),6.56% (inactive)
18,CCCSc1nc2sc3c(c2c(=O)n1-c1ccc(OC)cc1)CCN(C)C3,18.1% (inactive)
19,CC(=NCc1ccc2c(c1)OCO2)C1=C(O)c2ccccc2C1=O,57.8% (active)
20,O=C(COc1ccccc1F)Nc1nc(-c2ccccn2)cs1,52.9% (active)
21,Cc1cccc(C)c1NC(=O)CCS(=O)(=O)c1cccc2nsnc12,-0.246% (inactive)
22,C=CCN1C(=O)C(O)(CC(=O)c2ccc(Cl)cc2)c2ccccc21 (stereo not given),-10.4% (inactive)
23,CCCc1nc2c(c(=O)c3ccccc3n2C)c(=O)n1C1CCCCCC1,64.7% (active)
24,CC1CCN(Cc2nc3c(c(=O)n(C)c(=O)n3C)n2CCc2ccccc2)CC1,21.2% (inactive)
25,CC(=O)c1c(C)[nH]c(C(=O)COc2ccc3c(C)cc(=O)oc3c2)c1C,17.5% (inactive)

row,Structure (SMILES),inhibition
1,CC(C)(c1ccccc1)c1ccc(OCCN)cc1,54.5% (active)
2,O=C(COC(=O)CCc1c[nH]c(=O)[nH]1)Nc1ccccc1Cl,-10.9% (inactive)
3,O=C(CN1C(=O)/C(=C\c2ccc(C(F)(F)F)cc2)Sc2ccccc21)NCc1ccco1,-3.88% (inactive)
4,CCOc1ccc(C(O)Cc2nc3ccccc3n2C)cc1 (stereo not given),32.1% (inactive)
5,CC(NC(=O)c1cc2cc(Cl)ccc2oc1=N)c1ccccc1 (stereo not given),14.4% (inactive)
6,Cn1c(=NC(=O)c2ccco2)sc2cccc(F)c21,51% (active)
7,CN(C(=O)c1ccccn1)c1nnc(-c2ccccn2)s1,9.46% (inactive)
8,O=C(Cn1ccc2cc(S(=O)(=O)N3CCCC3)ccc21)NCc1ccccc1,11.6% (inactive)
9,CC(C)Sc1ncnc2c1cnn2-c1ccccc1,50.5% (active)
10,CN(C)CCCNC(=O)/C=C/c1ccc(OCc2c(F)cccc2Cl)cc1,20.8% (inactive)
11,CC(NCc1nc2ccccc2n1C)C12CC3CC(CC(C3)C1)C2 (stereo not given),30% (inactive)
12,Cc1nn(Cc2ccccc2)c(C)c1C(=O)N1CCN(CC(=O)Nc2ccccc2Cl)CC1,14.5% (inactive)
13,COc1ccc(S(=O)(=O)N2CCOC23CCN(S(=O)(=O)c2ccc([N+](=O)[O-])cc2)CC3)cc1,23.5% (inactive)
14,COc1ccccc1C(=O)Nc1ccc(NC(=O)c2ccco2)c(C)c1,50.8% (active)
15,Cc1cc(C)nc(NC(=O)Nc2ccccc2C(F)(F)F)n1,54.9% (active)
16,COc1ccc(OCC(=O)NCCS(=O)(=O)N2CCN(c3ccc(F)cc3)CC2)cc1,7.19% (inactive)
17,CCN(CC)CCCSc1nc2ccccc2s1,15.5% (inactive)
18,O=S(=O)(c1ccc(Cl)cc1)c1nc(-c2ccco2)oc1N1CCCCC1,22.9% (inactive)
19,Cc1onc(-c2c(Cl)cccc2Cl)c1C(=O)c1c[nH]c(C(=O)NC2CC2)c1,12.6% (inactive)
20,O=C(COC(=O)c1ccccc1SCC(=O)N1CCCC1)Nc1ccccc1OC(F)F,19.4% (inactive)
21,O=[N+]([O-])/C=C/c1ccc2c(ccn2Cc2ccccc2)c1,92.3% (active)
22,CN1CCN(C(=O)/C(=C\c2cccs2)NC(=O)c2cccs2)CC1,7.81% (inactive)
23,O=C(Nc1ccc2oc(-c3ccccc3F)nc2c1)c1ccco1,54.8% (active)
24,COCCCNCCOCCOc1ccc(Cl)cc1Br,3.7% (inactive)
25,O=C(NCc1ccc2c(c1)OCO2)c1c(O)nc2sccn2c1=O,56% (active)
